The nature of assay [1]: yeast TOR pathway RPL19A-GFP modulators, primary screen, cell-based, S. cerevisiae, multiplex flow cytometry (AID 1862; in the data active means percent of DMSO control GFP below about 86%;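 further: lower values mimic rapamycin by blocking the RPL19A rise seen in DMSO cells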). The conditions noted are these: S. cerevisiae RPL19A-GFP strain, flow cytometry fluorescence, 3 h; at 10 µM; stronger effect = lower value. In general terms: In flow cytometry, cells or beads pass a laser one at a time.
The nature of assay [2]: modulators of MEP2-GFP levels in yeast, primary screen, S. cerevisiae, multiplex flow cytometry (AID 1867;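 active means GFP response, as percent of the DMSO control, above the screen-wide mean plus 3 SD, about 139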;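 further: median GFP channel fluorescence of barcode-gated MEP2-GFP cells measured by flow cytometry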). The note with it: S. cerevisiae MEP2-GFP strain, 3 h, at 10 µM, stronger effect = higher value, 100% means same as DMSO wells.
Assay [3] can be described thus: modulators of CIT2-GFP expression in yeast, primary screen, S. cerevisiae, GFP fusion, multiplex flow cytometry (AID 1870;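 active means percent response above a set limit, the screen-wide mean plus 3 SD, cut at about 130% in these data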;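 further: barcoded CIT2-GFP strain pooled with four other GFP strains with rapamycin as positive control; median GFP fluorescence per well over plate mean of DMSO wells so 100% = DMSO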). The conditions noted are these: 3 h, at 10 µM, stronger effect = higher value.
Assay [4] is described as follows: modulators of LAP4-GFP expression in yeast, primary screen, S. cerevisiae, multiplex flow cytometry (AID 1873;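 active means GFP signal, as percent of the solvent control, above the screen mean plus 3 SD, about 149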). The conditions noted are these: 3 h, at 10 µM, stronger effect = higher value.
Assay [5] can be described thus: modulators of AGP1-GFP expression in yeast TOR pathway, primary screen, cell-based, multiplex flow cytometry, S. cerevisiae (AID 1887;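 active means GFP signal above the screen-wide mean plus 3 SD, that is over about 124.5% of the solvent control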;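 further: AGP1-GFP fusion strain of S. cerevisiae within a five-strain barcoded multiplex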). The conditions noted are these: 3 h, at 10 µM, stronger effect = higher value.
A short description of assay [6]: inhibitors of CD8+ T cell-vesicle binding, pilot screen, LFA-1/ICAM-1 modulator project, MLPCN validation set, flow cytometry (AID 2523;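 active means response below a set limit, under 55% cells CD8-positive and vesicle-bound, and CD8 cells' 90th-percentile brightness under 279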;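 on vesicle binding response: mean PE anti-B7-1 fluorescence of CD8+ cells relative to row control; 100% = QL9-loaded vesicles with DMSO vehicle in the same plate row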). The note with it: 2C mouse CD8+ T cells, at 7 µM, stronger effect = lower value; double positive events: measured here: CD8+/vesicle+ event percentage.
For assay [7], the target named is Integrin beta-1 (Homo sapiens) + Integrin alpha-4 (Homo sapiens) (UniProt P13612+P05556). Kind of assay: inhibition of HUTS-21 binding to VLA-4, pilot screen, VLA-4 allosteric modulator project, U937 cells, HUTS-21 mAb, flow cytometry, validation set (AID 2674;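 active means inhibition above 50%, about 3 SD of the validation set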;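 further: antibody binding induced by the VLA-4 ligand LDV present at three times its Kd; 0% = LDV ligand with antibody and no compound and 100% = antibody without LDV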). The note with it: HUTS-21 LIBS mAb binding, at 6.7 µM, stronger effect = higher value, binding induced by LDV ligand.
Integrin beta-1 (Homo sapiens) + Integrin alpha-4 (Homo sapiens), sequence (P05556 whole entry, looked up): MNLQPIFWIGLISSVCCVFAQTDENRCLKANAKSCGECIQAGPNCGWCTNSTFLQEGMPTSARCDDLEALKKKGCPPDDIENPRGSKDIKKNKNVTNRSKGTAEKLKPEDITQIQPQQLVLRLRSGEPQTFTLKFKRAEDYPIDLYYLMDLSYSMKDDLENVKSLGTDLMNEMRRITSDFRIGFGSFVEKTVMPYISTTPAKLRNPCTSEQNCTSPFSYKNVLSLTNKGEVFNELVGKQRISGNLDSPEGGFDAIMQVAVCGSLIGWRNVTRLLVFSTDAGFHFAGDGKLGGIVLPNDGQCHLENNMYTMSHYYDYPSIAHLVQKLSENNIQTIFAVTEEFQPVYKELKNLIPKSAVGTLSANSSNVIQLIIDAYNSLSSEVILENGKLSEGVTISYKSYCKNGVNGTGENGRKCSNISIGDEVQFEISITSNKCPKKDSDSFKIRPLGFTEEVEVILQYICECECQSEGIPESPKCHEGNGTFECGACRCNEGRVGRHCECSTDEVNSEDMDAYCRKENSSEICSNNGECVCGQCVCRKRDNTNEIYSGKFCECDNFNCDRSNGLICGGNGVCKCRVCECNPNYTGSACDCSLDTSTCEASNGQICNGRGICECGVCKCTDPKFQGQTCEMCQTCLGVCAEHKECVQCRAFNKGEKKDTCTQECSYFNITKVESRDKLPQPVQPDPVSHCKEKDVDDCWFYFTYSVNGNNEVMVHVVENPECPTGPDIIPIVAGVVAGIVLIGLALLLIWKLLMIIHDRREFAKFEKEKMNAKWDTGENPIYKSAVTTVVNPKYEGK
Integrin beta-1 (Homo sapiens) + Integrin alpha-4 (Homo sapiens), sequence (P13612 whole entry, looked up): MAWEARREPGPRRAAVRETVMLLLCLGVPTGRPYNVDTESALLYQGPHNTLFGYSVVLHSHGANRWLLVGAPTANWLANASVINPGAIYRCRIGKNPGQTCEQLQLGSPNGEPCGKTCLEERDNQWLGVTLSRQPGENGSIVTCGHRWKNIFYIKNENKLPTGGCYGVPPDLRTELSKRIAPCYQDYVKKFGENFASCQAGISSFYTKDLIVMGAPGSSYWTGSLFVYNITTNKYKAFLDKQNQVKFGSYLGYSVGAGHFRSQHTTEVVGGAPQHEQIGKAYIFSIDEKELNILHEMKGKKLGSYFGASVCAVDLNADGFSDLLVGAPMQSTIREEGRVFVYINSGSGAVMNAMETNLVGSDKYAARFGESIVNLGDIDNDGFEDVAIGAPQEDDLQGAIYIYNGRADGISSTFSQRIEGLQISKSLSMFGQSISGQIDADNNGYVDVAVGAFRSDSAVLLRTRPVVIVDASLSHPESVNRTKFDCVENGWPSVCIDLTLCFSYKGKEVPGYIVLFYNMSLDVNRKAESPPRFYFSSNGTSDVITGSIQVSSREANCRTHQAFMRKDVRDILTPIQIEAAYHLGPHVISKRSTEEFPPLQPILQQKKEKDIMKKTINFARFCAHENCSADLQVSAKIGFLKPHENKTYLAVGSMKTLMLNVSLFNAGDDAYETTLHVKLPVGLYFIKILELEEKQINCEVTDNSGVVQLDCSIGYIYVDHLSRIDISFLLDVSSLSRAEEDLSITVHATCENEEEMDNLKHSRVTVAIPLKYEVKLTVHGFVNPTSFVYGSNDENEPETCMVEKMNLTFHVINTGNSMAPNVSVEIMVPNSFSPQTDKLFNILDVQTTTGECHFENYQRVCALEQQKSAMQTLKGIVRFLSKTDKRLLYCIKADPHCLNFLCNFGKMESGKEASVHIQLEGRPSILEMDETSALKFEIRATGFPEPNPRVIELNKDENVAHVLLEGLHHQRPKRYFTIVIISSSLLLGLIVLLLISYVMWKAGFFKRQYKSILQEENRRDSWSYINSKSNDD

Assay [8] is described as follows: superoxide lowering in aged yeast cells, pilot screen, validation compound set (AID 2706;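 active means superoxide response below 65% of plate, a cut near 3 SD across the whole screen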;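 further: yeast exposed to compound for one week at 30 degrees C before staining; 100% = mean of all compound wells on the same plate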). The note with it: S. cerevisiae aging, superoxide DHE fluorescence; at 10 µM; stronger effect = lower value.
Assay [9] has as its target Beta-adrenergic receptor kinase 1 (Homo sapiens) (UniProt P25098). Kind of assay: GRK2 binders displacing RNA aptamer, biochemical, validation, human GRK2, bead flow cytometry (AID 488806). The note with it: bead-bound GRK2, FAM-aptamer displacement, at 10 µM, stronger effect = higher value.
For assay [10], the target named is Beta-2 adrenergic receptor (Homo sapiens) (UniProt P07550). Kind of assay: beta2AR agonists driving receptor internalization, pilot screen, cell-based, FAP fluorogen, flow cytometry, validation set (AID 504459;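 active means percent response above 42, roughly 3 SD of non-fluorescent test compounds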;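 further: agonist-driven loss of surface beta2AR via internalization measured by FAP dye flow cytometry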). The conditions noted are these: Am2.2-beta2AR cells, FAP surface receptor flow cytometry; at 10 µM; stronger effect = higher value.
Beta-2 adrenergic receptor (Homo sapiens), sequence (P07550 whole entry, looked up): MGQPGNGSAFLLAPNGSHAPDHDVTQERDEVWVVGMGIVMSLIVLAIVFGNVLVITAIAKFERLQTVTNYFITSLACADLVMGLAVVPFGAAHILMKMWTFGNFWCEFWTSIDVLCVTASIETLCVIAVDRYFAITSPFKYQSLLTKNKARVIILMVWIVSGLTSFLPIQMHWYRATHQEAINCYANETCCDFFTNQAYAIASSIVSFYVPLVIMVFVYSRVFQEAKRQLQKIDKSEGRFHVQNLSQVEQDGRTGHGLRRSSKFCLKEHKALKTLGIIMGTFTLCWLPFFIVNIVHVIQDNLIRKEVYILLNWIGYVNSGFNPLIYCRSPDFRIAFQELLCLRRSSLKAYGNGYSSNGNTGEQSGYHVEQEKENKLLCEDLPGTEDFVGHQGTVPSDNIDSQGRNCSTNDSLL
Assay [11] addresses AP-2 complex subunit beta (Homo sapiens) (UniProt P63010). Kind of assay: inhibitors of arrestin peptide binding to AP2, pilot screen, biochemical, validation set, GST-AP2 beads, flow cytometry (AID 504541;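 active means inhibition above 54%, about 3 SD of non-fluorescent compounds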;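 further: AP2 carries R879A mutation and is captured from E. coli lysate; bead-bound FITC arrestin peptide fluorescence measuring arrestin peptide binding to AP2; 0% = DMSO wells and 100% = excess unlabeled arrestin peptide control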). The note with it: FITC arrestin peptide, at 10 µM, stronger effect = higher value, AP2 beta2 appendage fragment, R879A mutant.
Assay [12] in a line: yeast V-ATPase proton transport modulators, S. cerevisiae, pHLuorin, HTS validation (AID 504600; in the data active means response above about 15%;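 further: plate controls were DMSO for no effect and reference compound for full effect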). The conditions noted are these: S. cerevisiae pHLuorin cytosolic pH, at 10 µM, stronger effect = higher value.
Assay [13] has as its system anti-desmoglein-3 scFv antibody binding to human DSG3. In words: inhibitors of anti-DSG3 scFv binding to DSG3, pilot screen, biochemical, validation compound set, bead-based, flow cytometry (AID 588368;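 active means binding below the plate cutoff, the plate median minus 3 SD, with a reading above zero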;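 further: signal is the median channel fluorescence of bead-bound GFP antibody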). The conditions noted are these: Protein G beads, DSG3-Fc, scFv-GFP binding, at 10 µM, stronger effect = lower value.
Assay [14] in a line: inhibitors of fungal efflux pumps CDR1, CDR2, MDR1, pilot screen, validation compound set, multiplex, phenotypic (AID 588506;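 active means efflux inhibition above 0.42, the validation set average plus 4 SD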;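 further: Nile Red retained in cells so higher fluorescence means more efflux inhibition; 0 = negative control wells and 1 = enniatin B 25 µM full block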). The note with it: S. cerevisiae pump-expressing triplex, Nile Red efflux flow cytometry; at 10 µM; stronger effect = higher value; the pumps come from Candida albicans.
For assay [15], the target named is ATP-binding cassette sub-family B member 6 (Homo sapiens) (UniProt Q9NP58). Kind of assay: ABCB6 transporter inhibitors, pilot screen, K562-ABCB6 cells, flow cytometry, validation set (AID 588550;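 active means inhibition above the screen-wide mean plus 3 SD, about 51%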;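 further: 0% = DMSO wells and 100% = benzethonium chloride 70 µM positive control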). The note with it: K562-ABCB6 porphyrin accumulation, 1 h, at 10 µM, stronger effect = higher value.
ATP-binding cassette sub-family B member 6 (Homo sapiens), sequence (Q9NP58 whole entry, looked up): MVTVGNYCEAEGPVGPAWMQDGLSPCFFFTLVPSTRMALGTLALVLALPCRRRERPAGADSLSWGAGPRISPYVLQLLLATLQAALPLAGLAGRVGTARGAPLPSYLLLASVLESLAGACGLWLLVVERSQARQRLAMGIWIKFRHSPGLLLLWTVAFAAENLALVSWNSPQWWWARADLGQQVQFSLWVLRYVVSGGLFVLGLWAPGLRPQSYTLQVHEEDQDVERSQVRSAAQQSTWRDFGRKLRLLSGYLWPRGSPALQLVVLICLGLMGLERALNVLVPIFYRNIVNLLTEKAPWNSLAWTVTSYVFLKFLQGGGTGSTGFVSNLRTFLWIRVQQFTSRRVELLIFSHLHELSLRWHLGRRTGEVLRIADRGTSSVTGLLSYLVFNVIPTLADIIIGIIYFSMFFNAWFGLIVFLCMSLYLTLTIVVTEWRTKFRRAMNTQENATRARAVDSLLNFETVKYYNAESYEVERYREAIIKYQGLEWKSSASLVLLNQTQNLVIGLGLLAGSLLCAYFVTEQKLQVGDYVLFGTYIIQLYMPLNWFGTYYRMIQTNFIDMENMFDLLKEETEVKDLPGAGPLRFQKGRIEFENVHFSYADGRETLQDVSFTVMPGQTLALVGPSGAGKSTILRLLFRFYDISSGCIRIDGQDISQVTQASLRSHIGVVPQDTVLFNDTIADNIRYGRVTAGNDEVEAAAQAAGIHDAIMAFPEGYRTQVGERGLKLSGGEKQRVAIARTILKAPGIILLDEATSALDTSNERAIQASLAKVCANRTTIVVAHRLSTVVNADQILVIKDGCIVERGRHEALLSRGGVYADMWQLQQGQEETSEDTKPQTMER
Assay [16] in a line: promoters of myeloid differentiation in arrested cells, primary screen, cell-based, GFP/MAC1 double positive, flow cytometry, validation set (AID 588685;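 active means differentiation response of at least 50%, scaled between solvent and reference control, from cells with both markers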;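 further: compound exposure lasts four days before antibody staining and flow analysis; 0% = DMSO wells and 100% = 5 µM fulvestrant positive control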). The note with it: ER-HoxA9 marrow cells, stronger effect = higher value, normalized: vehicle 0, fulvestrant 100.

These results are taken from PubChem BioAssay.

Usually inhibition stands for the change of the read-out against control, counted positive when it falls.

SMILES strings stand for the structures. Inconclusive results are not listed. The source made the active and inactive calls.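 How the source made its calls, unless noted: active means aptamer binding inhibition above 30%, about 3 SD of noise from non-fluorescent compounds; inactive means inhibition at or below 30%.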

AP-2 complex subunit beta (Homo sapiens), sequence (P63010 whole entry, looked up, the tested form may be a part, one chain of several): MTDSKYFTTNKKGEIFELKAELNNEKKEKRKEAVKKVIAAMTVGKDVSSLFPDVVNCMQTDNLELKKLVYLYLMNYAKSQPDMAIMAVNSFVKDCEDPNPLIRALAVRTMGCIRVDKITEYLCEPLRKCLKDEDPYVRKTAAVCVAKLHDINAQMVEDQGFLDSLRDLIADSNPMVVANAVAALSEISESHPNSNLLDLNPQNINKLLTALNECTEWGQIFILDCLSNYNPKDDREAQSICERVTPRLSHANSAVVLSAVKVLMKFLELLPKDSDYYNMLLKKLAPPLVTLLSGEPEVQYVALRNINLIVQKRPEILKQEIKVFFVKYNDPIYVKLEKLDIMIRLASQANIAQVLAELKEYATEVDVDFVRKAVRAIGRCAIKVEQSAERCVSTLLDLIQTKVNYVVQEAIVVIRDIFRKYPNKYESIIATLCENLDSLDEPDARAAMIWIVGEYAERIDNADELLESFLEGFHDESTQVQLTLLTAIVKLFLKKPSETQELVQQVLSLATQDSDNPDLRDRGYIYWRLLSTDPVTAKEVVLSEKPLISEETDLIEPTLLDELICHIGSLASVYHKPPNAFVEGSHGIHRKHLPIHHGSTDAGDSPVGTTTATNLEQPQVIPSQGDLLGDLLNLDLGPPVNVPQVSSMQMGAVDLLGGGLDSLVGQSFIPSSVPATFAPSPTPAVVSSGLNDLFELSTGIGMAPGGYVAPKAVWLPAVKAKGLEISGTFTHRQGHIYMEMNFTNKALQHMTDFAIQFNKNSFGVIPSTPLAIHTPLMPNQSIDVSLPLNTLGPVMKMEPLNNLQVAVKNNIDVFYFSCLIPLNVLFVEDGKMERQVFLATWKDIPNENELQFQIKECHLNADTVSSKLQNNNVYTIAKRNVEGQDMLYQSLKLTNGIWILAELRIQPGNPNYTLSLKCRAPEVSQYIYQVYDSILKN
Beta-adrenergic receptor kinase 1 (Homo sapiens), sequence (P25098 whole entry, looked up): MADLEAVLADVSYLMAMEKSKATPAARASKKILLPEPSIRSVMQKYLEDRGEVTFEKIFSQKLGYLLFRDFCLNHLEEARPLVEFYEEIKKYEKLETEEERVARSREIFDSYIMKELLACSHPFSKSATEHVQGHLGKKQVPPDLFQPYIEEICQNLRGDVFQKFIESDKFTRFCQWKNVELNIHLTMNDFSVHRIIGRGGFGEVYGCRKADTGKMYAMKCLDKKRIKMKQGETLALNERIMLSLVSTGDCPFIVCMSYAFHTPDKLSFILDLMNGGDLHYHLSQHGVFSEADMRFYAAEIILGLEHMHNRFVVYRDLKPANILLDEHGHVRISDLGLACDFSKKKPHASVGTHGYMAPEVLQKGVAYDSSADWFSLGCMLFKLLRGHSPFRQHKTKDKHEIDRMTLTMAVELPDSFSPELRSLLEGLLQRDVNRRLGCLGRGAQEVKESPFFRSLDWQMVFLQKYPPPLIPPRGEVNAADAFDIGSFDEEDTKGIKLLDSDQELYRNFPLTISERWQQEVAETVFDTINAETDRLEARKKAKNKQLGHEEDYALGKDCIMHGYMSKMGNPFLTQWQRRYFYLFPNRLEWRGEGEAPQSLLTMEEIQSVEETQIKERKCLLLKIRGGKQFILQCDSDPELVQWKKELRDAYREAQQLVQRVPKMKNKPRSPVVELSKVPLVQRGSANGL

For the compound `CCc1cc(/C(Cc2ccccn2)=N\O)c(O)cc1O`, the percent of DMSO control GFP in assay [1] is 99.1% (inactive). Moreover, the GFP response vs DMSO in assay [2] is 102% (inactive); in assay [4], 83.7% (inactive). Moreover, in assay [3], the percent response of DMSO control was 107% (inactive). Also, in assay [5], the GFP response, % of DMSO was 91.4% (inactive). Further, the double positive events in assay [6] stood at 52.1%. Also, the vesicle binding response in assay [6] was 51.2% (active). Also, the results for the inhibition in assay [7], in assay [11] and in assay [15] were -14.1% (inactive), 15.4% (inactive) and 1% (inactive), respectively. Besides, the superoxide response (% of plate) in [8] was 104% (inactive). For the same compound, the aptamer binding inhibition in assay [9] was 3% (inactive). Also, the response in [10] was 10.8% (inactive); in [12] it was 2.25% (inactive). In addition, in [13], the binding (% of control) was 101% (inactive). In addition, in assay [14], the efflux inhibition (fraction of control) was -0.17 (inactive). Also, the differentiation response in [16] is -5.6% (inactive).

On to `O=C(OCC(O)C(O)COC(=O)c1ccccc1)c1ccccc1` (stereo not given), for which the percent of DMSO control GFP in [1] is 102% (inactive). The GFP response vs DMSO in [2] is 105% (inactive); in [4], 106% (inactive). In [3], the percent response of DMSO control was 105% (inactive). Moreover, the GFP response, % of DMSO in assay [5] was 107% (inactive). The same compound came in with a double positive events in assay [6] of 58.5%. Also, the vesicle binding response in assay [6] is 102% (inactive). The results for the inhibition in [7], in assay [11] and in [15] were -10.5% (inactive), 2.63% (inactive) and 2% (inactive), respectively. Besides, the superoxide response (% of plate) in assay [8] is 105% (inactive). The aptamer binding inhibition in assay [9] was -1% (inactive). Further, the values for the response in [10] and in assay [12] were -4.55% (inactive) and -5% (inactive), respectively. Also, the binding (% of control) in assay [13] is 97.7% (inactive). Besides, the efflux inhibition (fraction of control) in assay [14] was 0.17 (inactive). Moreover, in [16], the differentiation response was -16.3% (inactive).

Turning to `COc1ccc(NC(=O)C2OC3OC(C)(C)OC3C3OC(C)(C)OC23)cc1` (stereo not given), the percent of DMSO control GFP in assay [1] was 98.9% (inactive). For the same compound, the GFP response vs DMSO is 98.6% (inactive) in assay [2] and 106% (inactive) in [4]. Besides, the percent response of DMSO control in assay [3] was 98.3% (inactive). Also, in assay [5], the GFP response, % of DMSO was 119% (inactive). In addition, in [6], the double positive events is 63.5%. In addition, the vesicle binding response in [6] is 203% (inactive). Further, the inhibition in assay [7] is 13.4% (inactive); in assay [11], -12.6% (inactive); in assay [15], 5% (inactive). Moreover, the superoxide response (% of plate) in [8] is 103% (inactive). Moreover, the aptamer binding inhibition in [9] was 5% (inactive). For the same compound, the response in assay [10] was -8.79% (inactive); in assay [12], 1.13% (inactive). In addition, the binding (% of control) in [13] was 106% (inactive). In [14], the efflux inhibition (fraction of control) was -0.04 (inactive). Further, the differentiation response in assay [16] was 0.92% (inactive).

As for `O=C(O)CCSCCC(=O)O`, in assay [1], the percent of DMSO control GFP was 99.2% (inactive). Moreover, the GFP response vs DMSO in assay [2] was 107% (inactive); in [4], 97.3% (inactive). For the same compound, in [3], the percent response of DMSO control was 94.2% (inactive). For the same compound, the GFP response, % of DMSO in assay [5] is 102% (inactive). This compound also came in with a double positive events in assay [6] of 63.2%. Besides, the vesicle binding response in assay [6] is 5720% (inactive). In addition, the inhibition in assay [7] was 8.88% (inactive); in assay [11] it was 10% (inactive); in assay [15], 7% (inactive). For the same compound, in assay [8], the superoxide response (% of plate) was 107% (inactive). The aptamer binding inhibition in [9] was 1% (inactive). The response in assay [10] was 2.6% (inactive); in [12] it was 1.2% (inactive). The binding (% of control) in assay [13] was 94% (inactive). Moreover, the efflux inhibition (fraction of control) in assay [14] is 0.05 (inactive). Moreover, the differentiation response in [16] is -9.53% (inactive).

As to `Cn1c(=S)n(C)c2ccccc21`, the percent of DMSO control GFP in [1] was 99.2% (inactive). Moreover, the GFP response vs DMSO was 104% (inactive) in assay [2] and 110% (inactive) in assay [4]. For the same compound, the percent response of DMSO control in assay [3] is 94.4% (inactive). The GFP response, % of DMSO in assay [5] is 104% (inactive). Moreover, the double positive events in assay [6] stood at 61.4%. In addition, the vesicle binding response in assay [6] is 264% (inactive). Also, the values for the inhibition in assay [7], in [11] and in assay [15] were 16.8% (inactive), 0.89% (inactive) and 7% (inactive), respectively. For the same compound, in assay [8], the superoxide response (% of plate) is 104% (inactive). The aptamer binding inhibition in [9] is 3% (inactive). Further, the results for the response in [10] and in assay [12] were 25.9% (inactive) and -1.79% (inactive), respectively. Moreover, in assay [13], the binding (% of control) is 105% (inactive). Moreover, the efflux inhibition (fraction of control) in [14] was 0.08 (inactive). In addition, in assay [16], the differentiation response is -4% (inactive).
